Where “and” joins values, the source holds several entries; their conditions need not be identical. Identical values can stand only once. Out of some 5,500 compounds screened, about 2,000 (36%) were called active. Inconclusive results (about 18%) are left out. Cut-off read from the data, not from the text of the source: active = normalized growth mostly below about 0.91 (no sharp cut-off); inconclusive = no clear call, values can overlap the other calls; inactive = mostly above about 0.92. Some of the results follow.
Test: chemical genetic growth profiling, strain panel (AID 1159580);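 note: tested at 20 µM; growth read once vehicle control cultures reached saturation at 30 °C; 1 = growth at the plate median or of vehicle wells; lower values mean less growth of the strain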
Conditions: S. cerevisiae deletion strains, growth OD

Measured: normalized growth

CC(N=C(NC#N)Nc1ccncc1)C(C)(C)C (configuration not stated)
inactive: locus YAL013W, strain DEP1, stronger effect = lower value 1.01 | locus YAL021C, strain ccr4, stronger effect = lower value 0.988 | locus YAL026C, strain drs2, stronger effect = lower value 0.997 | locus YAL030W, strain snc1, stronger effect = lower value 0.988 | locus YAL040C, strain CLN3, stronger effect = lower value 0.983 | locus YBL061C, strain skt5, stronger effect = lower value 0.986 | locus YBR009C, strain hhf1, stronger effect = lower value 1.01 | locus YBR021W, strain FUR4, stronger effect = lower value 1.02 | locus YBR023C, strain chs3, stronger effect = lower value 0.98 | locus YBR171W, strain sec66, stronger effect = lower value 0.958 | locus YBR229C, strain ROT2, stronger effect = lower value 1.01 | locus YBR231C, strain swc5, stronger effect = lower value 0.953 | locus YBR279W, strain paf1, stronger effect = lower value 0.994 | locus YCL011C, strain gbp2, stronger effect = lower value 0.989 | locus YCL016C, strain dcc1, stronger effect = lower value 1.02 | locus YCL029C, strain bik1, stronger effect = lower value 1.04 | locus YCL061C, strain MRC1 (second series), stronger effect = lower value 0.999 | locus YCL061C, strain MRC1, stronger effect = lower value 0.951 | locus YCL069W, strain vba3, stronger effect = lower value 0.989 | locus YCR088W, strain abp1, stronger effect = lower value 0.98 | locus YDL005C, strain med2, stronger effect = lower value 0.988 | locus YDL035C, strain GPR1, stronger effect = lower value 0.999 | locus YDL040C, strain nat1, stronger effect = lower value 0.979 | locus YDL074C, strain BRE1, stronger effect = lower value 1.05 | locus YDL101C, strain DUN1, stronger effect = lower value 1.01 | locus YDL134C, strain PPH21, stronger effect = lower value 1.01 | locus YDL185W, strain tfp1, stronger effect = lower value 1.02 | locus YDL192W, strain arf1, stronger effect = lower value 1.01 | locus YDR001C, strain nth1, stronger effect = lower value 0.963 | locus YDR069C, strain doa4, stronger effect = lower value 0.949 | locus YDR101C, strain arx1, stronger effect = lower value 1.01 | locus YDR137W, strain rgp1, stronger effect = lower value 0.97 | locus YDR150W, strain NUM1, stronger effect = lower value 1.02 and 1 | locus YDR159W, strain sac3, stronger effect = lower value 1.01 | locus YDR162C, strain NBP2, stronger effect = lower value 1.01 | locus YDR195W, strain ref2 0.895 | locus YDR297W, strain sur2, stronger effect = lower value 0.971 | locus YDR318W, strain mcm21, stronger effect = lower value 1.02 | locus YDR334W, strain swr1, stronger effect = lower value 0.949 | locus YDR335W, strain msn5, stronger effect = lower value 0.972 | locus YDR363W, strain ESC2, stronger effect = lower value 0.904 | locus YDR388W, stronger effect = lower value 1.02 | locus YDR392W, strain spt3, stronger effect = lower value 1.04 | locus YDR502C, strain sam2, stronger effect = lower value 1.01 | locus YEL003W, strain gim4, stronger effect = lower value 0.967 | locus YEL037C, strain rad23, stronger effect = lower value 0.998 | locus YEL061C, strain CIN8 (second series), stronger effect = lower value 0.974 | locus YEL061C, strain CIN8, stronger effect = lower value 1.01 | locus YER002W, strain NOP16, stronger effect = lower value 1 | locus YER015W, strain faa2, stronger effect = lower value 0.999 | locus YER016W, strain bim1, stronger effect = lower value 0.986 | locus YER110C, stronger effect = lower value 1.02 | locus YER111C, strain swi4, stronger effect = lower value 0.995 | locus YER155C, strain BEM2 (second series), stronger effect = lower value 0.929 | locus YER155C, strain BEM2, stronger effect = lower value 1 | locus YER167W, strain BCK2, stronger effect = lower value 0.996 | locus YFR010W, strain ubp6, stronger effect = lower value 0.964 | locus YGL078C, strain dbp3, stronger effect = lower value 1.01 | locus YGL086W, strain mad1, stronger effect = lower value 1 | locus YGL167C, strain pmr1, stronger effect = lower value 0.961 | locus YGL173C, strain kem1, stronger effect = lower value 0.97 | locus YGL227W, strain vid30, stronger effect = lower value 0.986 | locus YGL240W, strain doc1, stronger effect = lower value 0.945 | locus YGL248W, strain PDE1, stronger effect = lower value 1 | locus YGL253W, strain hxk2, stronger effect = lower value 1.01 | locus YGR078C, strain PAC10, stronger effect = lower value 1.04 and 0.982 | locus YGR135W, strain pre9, stronger effect = lower value 1.03 | locus YGR229C, strain SMI1, stronger effect = lower value 1.02 | locus YGR252W, strain gcn5, stronger effect = lower value 0.967 | locus YHR013C, strain ard1, stronger effect = lower value 0.985 | locus YHR027C, strain rpn1, stronger effect = lower value 0.979 | locus YHR030C, strain SLT2, stronger effect = lower value 1.01 | locus YHR079C, strain IRE1 (second series), stronger effect = lower value 1.02 | locus YHR094C, strain hxt1, stronger effect = lower value 1.02 | locus YHR129C, strain ARP1, stronger effect = lower value 1 | locus YHR142W, strain chs7, stronger effect = lower value 1.02 | locus YHR200W, strain rpn10, stronger effect = lower value 1.02 | locus YIL066C, strain RNR3, stronger effect = lower value 1.02 | locus YIL073C, strain SPO22, stronger effect = lower value 1.02 | locus YIL125W, strain kgd1, stronger effect = lower value 1.01 | locus YIR030C, strain dcg1, stronger effect = lower value 1.02 | locus YJL092W, strain hpr5, stronger effect = lower value 0.976 | locus YJL095W, strain BCK1 (second series), stronger effect = lower value 0.974 | locus YJL095W, strain BCK1, stronger effect = lower value 1.04 | locus YJL115W, strain asf1, stronger effect = lower value 0.971 | locus YJL129C, strain trk1, stronger effect = lower value 0.979 | locus YJL134W, strain LCB3, stronger effect = lower value 1.01 | locus YJL154C, strain vps35, stronger effect = lower value 0.972 | locus YJL164C, strain tpk1, stronger effect = lower value 1.03 | locus YJL166W, strain qcr8, stronger effect = lower value 0.922 | locus YJL168C, strain set2, stronger effect = lower value 1.02 | locus YJL187C, strain SWE1 (second series), stronger effect = lower value 1.03

Source: PubChem BioAssay AID1159580 (chemical genetic matrix, 2015)
